Counter-ions that a name gives are not always drawn.
How the values were obtained:
Conditions in all cases: 20 µM; incubation time: 27 h, anaerobic, 37 °C;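 for the amine columns active = adjusted P below 0.05 in both replicates with a change the same way and a mean fold change under 0.8 or over 1.25; inactive = the rest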
[1] = test system: Clostridium sporogenes DSM 1664; assay: growth (OD595) fold change vs plate DMSO controls (fold change (ratio)); higher = more growth
Outline: (§1)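 Each value is the mean of 2 biological replicates, and fold changes above 1.5 were set to NA. The underlying readings were taken at 595 nm from shaken anaerobic mGAM cultures in 96-well plates after 27 h at 37 °C. They were blank-subtracted, corrected for compound background using 20 µM compound solutions in water, and converted to OD with a calibration factor of 5. Growth is the fold change relative to the median of the plate DMSO controls.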

Escherichia coli IAI1 [2] = assay: as above
Outline: as §1

[3] = test system: Klebsiella aerogenes DSM 30053; assay: as above
Outline: as §1

[4] = test system: Ruminococcus gnavus DSM 108212; assay: as above
Outline: as §1

[5] = test system: Klebsiella aerogenes DSM 30053; assay: fold change of Histamine concentration vs plate DMSO controls (fold change (ratio)); higher = more amine produced, active = hit call of the paper (significant change in both replicates, either direction)
Outline: (§2)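 Using LC–triple-quadrupole MS with dynamic MRM, amines were quantified against external calibration curves and corrected for drift within each batch. Samples were whole anaerobic mGAM cultures of four gut strains, grown 27 h at 37 °C from OD 0.1 before 1:1 dilution, extracted with cold acetonitrile/methanol containing 0.1% formic acid and centrifuged. Compounds were present at 20 µM final (sweeteners at 50 µM final). The numbers are fold changes versus plate DMSO controls, each the mean of 2 biological replicates.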

[6] = test system: Clostridium sporogenes DSM 1664; assay: fold change of Tryptamine concentration vs plate DMSO controls (fold change (ratio)); higher = more amine produced, active = hit call of the paper (significant change in both replicates, either direction)
Outline: as §2

[7] = test system: Ruminococcus gnavus DSM 108212; assay: as above
Outline: as §2

Escherichia coli IAI1 [8] = assay: fold change of Putrescine concentration vs plate DMSO controls (fold change (ratio)); higher = more amine produced, active = hit call of the paper (significant change in both replicates, either direction)
Outline: as §2

[9] = test system: Klebsiella aerogenes DSM 30053; assay: as above
Outline: as §2

Escherichia coli IAI1 [10] = assay: fold change of Cadaverine concentration vs plate DMSO controls (fold change (ratio)); higher = more amine produced, active = hit call of the paper (significant change in both replicates, either direction)
Outline: as §2

[11] = test system: Klebsiella aerogenes DSM 30053; assay: as above
Outline: as §2

[12] = test system: Ruminococcus gnavus DSM 108212; assay: fold change of 2-Phenylethylamine concentration vs plate DMSO controls (fold change (ratio)); higher = more amine produced, active = hit call of the paper (significant change in both replicates, either direction)
Outline: as §2

| Structure (SMILES) | growth [1] | growth (Escherichia coli IAI1 [2]) | growth [3] | growth [4] | fold change of Histamine concentration [5] | fold change of Tryptamine concentration [6] | fold change of Tryptamine concentration [7] | fold change of Putrescine concentration (Escherichia coli IAI1 [8]) | fold change of Putrescine concentration [9] | fold change of Cadaverine concentration (Escherichia coli IAI1 [10]) | fold change of Cadaverine concentration [11] | fold change of 2-Phenylethylamine concentration [12] |
| --- | --- | --- | --- | --- | --- | --- | --- | --- | --- | --- | --- | --- |
| COCC(C)N(C(=O)CCl)c1c(C)csc1C (configuration not stated) | 1.06 | 1.02 | 1.03 | 0.986 | 0.989 (inactive) | 1.02 (inactive) | 0.991 (inactive) | 1.01 (inactive) | 1.01 (inactive) | 0.953 (inactive) | 1.04 (inactive) | 0.941 (inactive) |
| C[N+](C)(C)CCCl | 1.05 | 0.994 | 0.986 | 0.97 | 1.01 (inactive) | 1.03 (inactive) | 1.06 (inactive) | 0.949 (inactive) | 0.82 (inactive) | 0.863 (inactive) | 1.08 (inactive) | 1.06 (inactive) |
| COP(=O)(OC)OC=C(Cl)Cl | 1.05 | 1.03 | 0.995 | 1.07 | 0.89 (inactive) | 1.05 (inactive) | 1.06 (inactive) | 0.985 (inactive) | 0.921 (inactive) | 0.964 (inactive) | 1.06 (inactive) | 1.07 (inactive) |
| O=C(O)C(F)(F)C(F)(F)C(F)(F)C(F)(F)C(F)(F)C(F)(F)C(F)(F)F [PFOA (Perfluorooctanoic acid)] | 0.946 | 1.02 | 0.999 | 0.985 | 1.02 (inactive) | 0.979 (inactive) | 0.94 (inactive) | 1.03 (inactive) | 1 (inactive) | 1.02 (inactive) | 0.992 (inactive) | 0.878 (inactive) |
| CC[C@H](C)[C@H]1O[C@]2(C=C[C@@H]1C)C[C@@H]1C[C@@H](C/C=C(\C)[C@@H](O[C@H]3C[C@H](OC)[C@@H](O[C@H]4C[C@H](OC)[C@@H](O)[C@H](C)O4)[C@H](C)O3)[C@@H](C)/C=C/C=C3\CO[C@@H]4[C@H](O)C(C)=C[C@@H](C(=O)O1)[C@]34O)O2.CO[C@H]1C[C@H](O[C@H]2[C@H](C)O[C@@H](O[C@@H]3/C(C)=C/C[C@@H]4C[C@@H](C[C@]5(C=C[C@H](C)[C@@H](C(C)C)O5)O4)OC(=O)[C@@H]4C=C(C)[C@@H](O)[C@H]5OC/C(=C\C=C\[C@@H]3C)[C@]54O)C[C@@H]2OC)O[C@@H](C)[C@@H]1O [Avermectin B1] | 1.13 | 1.06 | 0.967 | 0.91 | 0.906 (inactive) | 0.921 (inactive) | 0.929 (inactive) | 1.06 (inactive) | 0.985 (inactive) | 0.996 (inactive) | 0.995 (inactive) | 0.883 (inactive) |
| O=C(O)C(F)(F)C(F)(F)C(F)(F)C(F)(F)C(F)(F)C(F)(F)C(F)(F)C(F)(F)C(F)(F)F [PFDeA (Perfluorodecanoic acid)] | 1.11 | 1.04 | 1.04 | 1.24 | 1.02 (inactive) | 0.916 (inactive) | 0.999 (inactive) | 1.02 (inactive) | 0.996 (inactive) | 1.01 (inactive) | 1 (inactive) | 0.962 (inactive) |
| CC(C)CC(N(C)C)C1(c2ccc(Cl)cc2)CCC1 (configuration not stated) [Sibutramine hydrochloride] | 0.99 | 1 | 1.01 | 0.908 | 1.05 (inactive) | 0.976 (inactive) | 0.985 (inactive) | 1.01 (inactive) | 0.999 (inactive) | 0.984 (inactive) | 0.989 (inactive) | 1 (inactive) |
| O=C(Nc1ccccc1-c1ccc(Cl)cc1)c1cccnc1Cl | 0.923 | 1.02 | 0.996 | 0.965 | 0.953 (inactive) | 0.954 (inactive) | 0.949 (inactive) | 1 (inactive) | 0.985 (inactive) | 0.979 (inactive) | 0.999 (inactive) | 0.916 (inactive) |
| CCCCCCCCCCCCN=C(N)N | 1.1 | 0.995 | 1.02 | 1.19 | 1.03 (inactive) | 0.927 (inactive) | 0.896 (inactive) | 1.01 (inactive) | 1.06 (inactive) | 0.951 (inactive) | 1.03 (inactive) | 0.893 (inactive) |
| Cc1cccc(C)c1NC1=NCCCS1 [Xylazine] | 1.16 | 0.985 | 0.959 | 0.87 | 1.09 (inactive) | 1.01 (inactive) | 1 (inactive) | 1.03 (inactive) | 1.02 (inactive) | 0.991 (inactive) | 0.993 (inactive) | 1 (inactive) |
| CCCC(C)(COC(N)=O)COC(=O)NC(C)C (configuration not stated) [Carisoprodol] | 1.03 | 1.01 | 1.01 | 0.919 | 1.03 (inactive) | 1.01 (inactive) | 1.02 (inactive) | 1.02 (inactive) | 1 (inactive) | 1.02 (inactive) | 1 (inactive) | 1.05 (inactive) |
| NC(=O)C[S+]([O-])C(c1ccccc1)c1ccccc1 (configuration not stated) [Modafinil] | 0.82 | 0.705 | 0.712 | 0.795 | 0.949 (inactive) | 1.1 (inactive) | 1.03 (inactive) | 1.01 (inactive) | 0.987 (inactive) | 0.99 (inactive) | 1 (inactive) | 1.06 (inactive) |
| C[C@]12CC[C@@H]3c4ccc(OC(=O)N(CCCl)CCCl)cc4CC[C@H]3[C@@H]1CC[C@@H]2O [Estramustine] | 0.804 | 0.998 | 0.983 | 1.24 | 0.899 (inactive) | 0.616 (active) | 0.949 (inactive) | 1.01 (inactive) | 1.01 (inactive) | 1.05 (inactive) | 1.04 (inactive) | 0.928 (inactive) |
| CCC(COC(=O)c1cc(OC)c(OC)c(OC)c1)(c1ccccc1)N(C)C (configuration not stated) [Trimebutine] | 0.842 | 0.979 | 0.999 | 0.868 | 0.944 (inactive) | 0.936 (inactive) | 1.06 (inactive) | 0.928 (inactive) | 1.01 (inactive) | 0.997 (inactive) | 1.01 (inactive) | 1.04 (inactive) |
| O=[N+]([O-])c1ccc2ccc3cccc4ccc1c2c34 [1-Nitropyrene] | 0.638 | 1.04 | 1 | 0.914 | 0.971 (inactive) | 0.785 (inactive) | 0.952 (inactive) | 1.03 (inactive) | 1 (inactive) | 0.96 (inactive) | 1.01 (inactive) | 0.967 (inactive) |
| CC(=O)O[C@H]1C[C@H](O[C@H]2[C@@H](O)C[C@H](O[C@H]3[C@@H](O)C[C@H](O[C@H]4CC[C@@]5(C)[C@H](CC[C@@H]6[C@@H]5C[C@@H](O)[C@]5(C)[C@@H](C7=CC(=O)OC7)CC[C@]65O)C4)O[C@@H]3C)O[C@@H]2C)O[C@H](C)[C@H]1O[C@@H]1O[C@H](CO)[C@@H](O)[C@H](O)[C@H]1O [Lanatoside C] | 1.01 | 0.957 | 0.998 | 1.12 | 0.992 (inactive) | 0.962 (inactive) | 1.07 (inactive) | 1.09 (inactive) | 0.991 (inactive) | 1.02 (inactive) | 0.996 (inactive) | 1.1 (inactive) |
| C[C@]12CCC(=O)C=C1CC[C@@H]1[C@@H]2C(=O)C[C@]2(C)C(=O)CC[C@@H]12 [Adrenosterone] | 1.1 | 1.04 | 1.01 | 1 | 0.94 (inactive) | 1.02 (inactive) | 1.07 (inactive) | 1.09 (inactive) | 0.998 (inactive) | 1.01 (inactive) | 1.02 (inactive) | 1.07 (inactive) |
| CNC(C)(C)Cc1ccccc1 [Mephentermine hemisulfate] | 1.05 | 0.976 | 0.99 | 0.991 | 0.952 (inactive) | 1.04 (inactive) | 1.24 (inactive) | 1.03 (inactive) | 0.952 (inactive) | 0.943 (inactive) | 1.01 (inactive) | 1.38 (inactive) |
| N#CCNC(=O)c1cnccc1C(F)(F)F | 1.08 | 1 | 0.999 | 1.12 | 1.02 (inactive) | 1 (inactive) | 1 (inactive) | 1.01 (inactive) | 1.01 (inactive) | 1.03 (inactive) | 0.997 (inactive) | 0.951 (inactive) |
| C=C[C@H]1CN2CC[C@H]1C[C@H]2[C@H](OC(=O)OCC)c1ccnc2ccc(OC)cc12 [Quinine ethyl carbonate] | 1.08 | 1.01 | 1.01 | 0.915 | 0.967 (inactive) | 1.01 (inactive) | 0.955 (inactive) | 1.03 (inactive) | 0.985 (inactive) | 1.01 (inactive) | 0.993 (inactive) | 1.03 (inactive) |
| c1cc2c3c(cccc3c1)CC2 [Acenaphthene] | 1.04 | 1.01 | 0.974 | 0.995 | 1.04 (inactive) | 0.986 (inactive) | 1.01 (inactive) | 1.02 (inactive) | 1.02 (inactive) | 1.03 (inactive) | 0.982 (inactive) | 1.05 (inactive) |
| C=C1C[C@@H]2[C@H](CC[C@]3(C)C(=O)CC[C@@H]23)[C@@]2(C)C=CC(=O)C=C12 [Exemestane] | 0.934 | 1 | 1.03 | 1.07 | 0.984 (inactive) | 1.07 (inactive) | 1.03 (inactive) | 1.05 (inactive) | 0.981 (inactive) | 0.996 (inactive) | 1 (inactive) | 1.02 (inactive) |
| COc1cc(OC)nc(NC(=O)NS(=O)(=O)c2ncccc2C(=O)N(C)C)n1 | 1.19 | 1.03 | 1.02 | 1.22 | 0.96 (inactive) | 0.975 (inactive) | 1.01 (inactive) | 0.924 (inactive) | 1.03 (inactive) | 1.01 (inactive) | 1.01 (inactive) | 0.998 (inactive) |
| O=C(O)c1nc(Cl)ccc1Cl | 0.915 | 1.09 | 1.01 | 0.95 | 1.01 (inactive) | 0.99 (inactive) | 0.915 (inactive) | 0.975 (inactive) | 0.98 (inactive) | 0.963 (inactive) | 0.983 (inactive) | 1.02 (inactive) |
| CN(C)[C@@H]1C(=O)C(C(N)=O)=C(O)[C@@]2(O)C(=O)C3=C(O)c4c(O)cccc4[C@@](C)(O)[C@H]3[C@H](O)[C@@H]12 [Oxytetracycline dihydrate] | 0.0153 | 0.133 | 0.113 | 0.955 | 0.0509 (active) | 0.0182 (active) | 0.898 (inactive) | 0.279 (active) | 0.46 (active) | 0.113 (active) | 0.413 (active) | 0.92 (inactive) |
| C[C@]12CC[C@H](O)C[C@H]1CC[C@@H]1[C@@H]2C[C@@H](O)[C@]2(C)[C@@H](C3=CC(=O)OC3)CC[C@]12O [Digoxigenin] | 0.957 | 1.07 | 1.03 | 0.974 | 0.938 (inactive) | 1.04 (inactive) | 1.12 (inactive) | 1.04 (inactive) | 0.964 (inactive) | 1.01 (inactive) | 1.01 (inactive) | 1.12 (inactive) |

Reference: the supplement of paper PMC12494721
